Where “and” joins values, the source holds several entries; their conditions need not be identical. Identical values can stand only once. Calls of active or inactive are those of the source.

We go through four molecules from PubChem BioAssay.

A short description of assay [1]: small molecules captured by biotinylated probe aFSTL3 – biochemical, small-molecule microarray, fluorescence 635/667, stem cell growth factor project, primary screen (AID 1064).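 Also: measures binding of the biotinylated anti-FSTL3 antibody to printed compounds.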 The settings on record: higher = more signal.
Assay [2] in a line: binders from COS7 lysate, DM2A8 probe, primary screen, torsin A project, cell lysate, small-molecule microarray, fluorescence 635/667 (AID 1065). The settings on record: higher = more signal, COS7 lysate expressing mutant human TOR1A.
Assay [3] is described as follows: small molecules captured by biotinylated probe aFGF2 – biochemical, small-molecule microarray, fluorescence 635/667, stem cell growth factor project, primary screen (AID 1067).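 Also: measures binding of biotinylated aFGF2 protein to printed compounds on slides; z-score merges feature fluorescence and signal-to-noise across triplicate slides.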 The settings on record: higher = more signal.
A short description of assay [4]: small molecules captured by biotinylated probe aFGF10 – biochemical, small-molecule microarray, fluorescence 635/667, stem cell growth factor project, primary screen (AID 1071).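 Also: score merges 667 nm spot intensity and signal to noise from triplicate slides.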 The settings on record: higher = more signal.
The target of assay [5] is Neurogenic locus notch homolog protein 2 (Homo sapiens) (UniProt Q04721). In words: small molecules binding Notch2 protein – biochemical, small-molecule microarray, 635 nm fluorescence, stem cell growth factors, primary screen (AID 1073). The settings on record: higher = more signal.
Assay [6] concerns the target Pro-neuregulin-1, membrane-bound isoform (Homo sapiens) (UniProt Q02297). In words: small molecules binding neuregulin-1 protein – biochemical, small-molecule microarray, fluorescence 635/667, psychiatric disease protein project, primary screen (AID 1075).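 Also: score combines 667 nm spot fluorescence with signal to noise.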 The settings on record: NRG1 binding, 635 nm fluorescence, higher = more signal.
The subject of assay [7] is Neuregulin-1 EGF-like domain. In words: small molecules binding NRG1 EGF domain – biochemical, small-molecule microarray, 635 nm fluorescence, primary screen (AID 1081).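 Also: binding of the protein to compounds printed on small-molecule microarray slides.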 The settings on record: higher = more signal.
A short description of assay [8]: FRG1 expression reporter modulators in myotubes – cell-based, C2C12 myotubes, firefly/Renilla luciferase, luminescence, FRG1 inhibition for FSHD, primary screen (AID 1084). The settings on record: FRG1 promoter luciferase, higher = more signal, called active from +8 up or from −8 down.
Assay [9] in a line: small molecules captured by biotinylated probe aFST – biochemical, small-molecule microarray, fluorescence 635/667, stem cell growth factor project, primary screen (AID 1086).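 Also: score merges 667 nm fluorescence with signal-to-noise of each printed compound spot.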 The settings on record: higher = more signal.
Assay [10] can be described thus: binders of probe aHhip on microarray, primary screen, stem cell growth factor project, biochemical, small-molecule microarray, fluorescence 635/667 (AID 1087).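 Also: score merges spot fluorescence at 667nm with spot signal to noise ratio.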 The settings on record: higher = more signal.
For assay [11], the system named is PRMT1 (protein arginine N-methyltransferase 1). Nature of the assay: small molecules binding arginine methyltransferase PRMT1 – biochemical, small-molecule microarray, 635 nm fluorescence, primary screen (AID 1088).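 Also: binding of Prmt1 protein to compounds spotted on small-molecule microarray slides.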 The settings on record: higher = more signal.
The nature of assay [12]: growth effects on S. cerevisiae YJM789 – YJM789 clinical isolate, OD600, 24 h, basal, primary screen (AID 1089).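 Also: growth of clinical yeast isolate S. cerevisiae YJM 789 seeded 1000 cells per well; test concentration not given here.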 The settings on record: higher = more signal, called active from +8 up or from −8 down.
Assay [13] is described as follows: S. pombe growth modifiers, basal conditions – strain 972, OD600, 24 h, no modulator, primary screen (AID 1090).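 Also: basal condition with compound alone and no growth modifier present; test concentration not given here.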 The settings on record: S. pombe 972 growth, higher = more signal, called active from +8 up or from −8 down.
Assay [14] is described as follows: budding yeast growth modifiers under rapamycin – strain BY4716, OD600, 96 h, primary screen (AID 1091). Also: test concentration not given here. The settings on record: S. cerevisiae BY4716 + rapamycin, higher = more signal, called active from +8 up or from −8 down.
In assay [15] the target is Torsin-1A-interacting protein 2 (Homo sapiens) (UniProt Q8NFQ8). In words: small molecules binding lysate-expressed LULL1 – cell lysate, human LULL1 lysate, 635/667 nm fluorescence, primary screen (AID 1092).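 Also: probe is lysate of COS7 cells overexpressing human LULL1; score merges per-feature 667 nm fluorescence with signal-to-noise.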 The settings on record: small-molecule microarray, hLULL1 lysate binding, 635 nm fluorescence; higher = more signal.
A short description of assay [16]: optical density change of DRC41 E. coli – strain DRC41, OD650, 24 h, E. coli filamentation project, primary screen (AID 1093).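 Also: MC1000 strain lacking acrAB efflux and sulA so SOS filamentation is blocked; test concentration not given here.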 The settings on record: E. coli DRC41 growth, higher = more signal, called active from +8 up or from −8 down.
Assay [17] can be described thus: probe aLefty2 binding to arrayed compounds – biochemical, biotinylated probe, 635/667 nm fluorescence, primary screen (AID 1094).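 Also: score merges spot fluorescence near 667 nm with spot signal-to-noise ratio.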 The settings on record: small-molecule microarray, higher = more signal.
Assay [18] relates to Noggin (protein binding on small-molecule microarray). In words: small molecules binding Noggin protein – biochemical, 635/667 nm fluorescence, primary screen (AID 1095).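 Also: score merges 667 nm feature fluorescence with signal to noise over triplicate slides.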 The settings on record: 635 nm fluorescence, higher = more signal.
The target in assay [19] is Neurogenic locus notch homolog protein 3 (Homo sapiens) (UniProt Q9UM47). Nature of the assay: small molecules binding NOTCH3 protein – biochemical, 635/667 nm fluorescence, primary screen (AID 1096). The settings on record: small-molecule microarray, 635 nm fluorescence, higher = more signal.
Assay [20] can be described thus: probe aEGFR binding to arrayed compounds – biochemical, biotinylated probe, 635/667 nm fluorescence, primary screen (AID 1097).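 Also: probe is a biotinylated anti-EGFR antibody binding compounds printed on slides; score combines fluorescence near 667 nm and signal to noise of each spot.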 The settings on record: small-molecule microarray, higher = more signal.

Sequence of Pro-neuregulin-1, membrane-bound isoform (Homo sapiens) (Q02297 whole entry, looked up, the tested form may be a part, canonical isoform): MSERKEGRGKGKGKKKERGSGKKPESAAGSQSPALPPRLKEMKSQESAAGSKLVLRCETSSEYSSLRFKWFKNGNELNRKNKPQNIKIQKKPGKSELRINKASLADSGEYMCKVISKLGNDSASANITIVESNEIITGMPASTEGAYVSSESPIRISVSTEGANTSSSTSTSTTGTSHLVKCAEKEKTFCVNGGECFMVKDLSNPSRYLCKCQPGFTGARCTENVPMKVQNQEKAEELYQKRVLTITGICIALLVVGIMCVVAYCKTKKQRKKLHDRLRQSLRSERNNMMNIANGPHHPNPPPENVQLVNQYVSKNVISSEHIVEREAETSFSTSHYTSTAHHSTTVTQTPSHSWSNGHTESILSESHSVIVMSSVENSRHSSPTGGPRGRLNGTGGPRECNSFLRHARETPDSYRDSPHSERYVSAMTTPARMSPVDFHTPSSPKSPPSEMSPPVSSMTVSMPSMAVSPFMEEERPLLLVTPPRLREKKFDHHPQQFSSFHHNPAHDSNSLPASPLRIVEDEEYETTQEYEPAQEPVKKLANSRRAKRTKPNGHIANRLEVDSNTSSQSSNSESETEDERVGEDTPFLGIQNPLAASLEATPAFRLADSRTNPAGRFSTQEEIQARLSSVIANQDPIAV
Sequence of Torsin-1A-interacting protein 2 (Homo sapiens) (Q8NFQ8 whole entry, looked up): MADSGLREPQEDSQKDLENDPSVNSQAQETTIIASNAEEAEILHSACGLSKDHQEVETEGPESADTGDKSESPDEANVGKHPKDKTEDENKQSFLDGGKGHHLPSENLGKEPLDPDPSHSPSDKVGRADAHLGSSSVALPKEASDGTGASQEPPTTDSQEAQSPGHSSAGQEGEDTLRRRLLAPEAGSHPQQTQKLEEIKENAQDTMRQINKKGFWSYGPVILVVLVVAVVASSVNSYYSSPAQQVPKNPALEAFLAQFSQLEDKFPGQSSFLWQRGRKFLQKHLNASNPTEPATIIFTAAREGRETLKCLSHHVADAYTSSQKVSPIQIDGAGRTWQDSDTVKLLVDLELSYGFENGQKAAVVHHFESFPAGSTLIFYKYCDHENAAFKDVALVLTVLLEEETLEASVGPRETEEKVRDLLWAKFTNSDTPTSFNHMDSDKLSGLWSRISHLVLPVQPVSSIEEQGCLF
Sequence of Neurogenic locus notch homolog protein 3 (Homo sapiens) (Q9UM47 whole entry, looked up): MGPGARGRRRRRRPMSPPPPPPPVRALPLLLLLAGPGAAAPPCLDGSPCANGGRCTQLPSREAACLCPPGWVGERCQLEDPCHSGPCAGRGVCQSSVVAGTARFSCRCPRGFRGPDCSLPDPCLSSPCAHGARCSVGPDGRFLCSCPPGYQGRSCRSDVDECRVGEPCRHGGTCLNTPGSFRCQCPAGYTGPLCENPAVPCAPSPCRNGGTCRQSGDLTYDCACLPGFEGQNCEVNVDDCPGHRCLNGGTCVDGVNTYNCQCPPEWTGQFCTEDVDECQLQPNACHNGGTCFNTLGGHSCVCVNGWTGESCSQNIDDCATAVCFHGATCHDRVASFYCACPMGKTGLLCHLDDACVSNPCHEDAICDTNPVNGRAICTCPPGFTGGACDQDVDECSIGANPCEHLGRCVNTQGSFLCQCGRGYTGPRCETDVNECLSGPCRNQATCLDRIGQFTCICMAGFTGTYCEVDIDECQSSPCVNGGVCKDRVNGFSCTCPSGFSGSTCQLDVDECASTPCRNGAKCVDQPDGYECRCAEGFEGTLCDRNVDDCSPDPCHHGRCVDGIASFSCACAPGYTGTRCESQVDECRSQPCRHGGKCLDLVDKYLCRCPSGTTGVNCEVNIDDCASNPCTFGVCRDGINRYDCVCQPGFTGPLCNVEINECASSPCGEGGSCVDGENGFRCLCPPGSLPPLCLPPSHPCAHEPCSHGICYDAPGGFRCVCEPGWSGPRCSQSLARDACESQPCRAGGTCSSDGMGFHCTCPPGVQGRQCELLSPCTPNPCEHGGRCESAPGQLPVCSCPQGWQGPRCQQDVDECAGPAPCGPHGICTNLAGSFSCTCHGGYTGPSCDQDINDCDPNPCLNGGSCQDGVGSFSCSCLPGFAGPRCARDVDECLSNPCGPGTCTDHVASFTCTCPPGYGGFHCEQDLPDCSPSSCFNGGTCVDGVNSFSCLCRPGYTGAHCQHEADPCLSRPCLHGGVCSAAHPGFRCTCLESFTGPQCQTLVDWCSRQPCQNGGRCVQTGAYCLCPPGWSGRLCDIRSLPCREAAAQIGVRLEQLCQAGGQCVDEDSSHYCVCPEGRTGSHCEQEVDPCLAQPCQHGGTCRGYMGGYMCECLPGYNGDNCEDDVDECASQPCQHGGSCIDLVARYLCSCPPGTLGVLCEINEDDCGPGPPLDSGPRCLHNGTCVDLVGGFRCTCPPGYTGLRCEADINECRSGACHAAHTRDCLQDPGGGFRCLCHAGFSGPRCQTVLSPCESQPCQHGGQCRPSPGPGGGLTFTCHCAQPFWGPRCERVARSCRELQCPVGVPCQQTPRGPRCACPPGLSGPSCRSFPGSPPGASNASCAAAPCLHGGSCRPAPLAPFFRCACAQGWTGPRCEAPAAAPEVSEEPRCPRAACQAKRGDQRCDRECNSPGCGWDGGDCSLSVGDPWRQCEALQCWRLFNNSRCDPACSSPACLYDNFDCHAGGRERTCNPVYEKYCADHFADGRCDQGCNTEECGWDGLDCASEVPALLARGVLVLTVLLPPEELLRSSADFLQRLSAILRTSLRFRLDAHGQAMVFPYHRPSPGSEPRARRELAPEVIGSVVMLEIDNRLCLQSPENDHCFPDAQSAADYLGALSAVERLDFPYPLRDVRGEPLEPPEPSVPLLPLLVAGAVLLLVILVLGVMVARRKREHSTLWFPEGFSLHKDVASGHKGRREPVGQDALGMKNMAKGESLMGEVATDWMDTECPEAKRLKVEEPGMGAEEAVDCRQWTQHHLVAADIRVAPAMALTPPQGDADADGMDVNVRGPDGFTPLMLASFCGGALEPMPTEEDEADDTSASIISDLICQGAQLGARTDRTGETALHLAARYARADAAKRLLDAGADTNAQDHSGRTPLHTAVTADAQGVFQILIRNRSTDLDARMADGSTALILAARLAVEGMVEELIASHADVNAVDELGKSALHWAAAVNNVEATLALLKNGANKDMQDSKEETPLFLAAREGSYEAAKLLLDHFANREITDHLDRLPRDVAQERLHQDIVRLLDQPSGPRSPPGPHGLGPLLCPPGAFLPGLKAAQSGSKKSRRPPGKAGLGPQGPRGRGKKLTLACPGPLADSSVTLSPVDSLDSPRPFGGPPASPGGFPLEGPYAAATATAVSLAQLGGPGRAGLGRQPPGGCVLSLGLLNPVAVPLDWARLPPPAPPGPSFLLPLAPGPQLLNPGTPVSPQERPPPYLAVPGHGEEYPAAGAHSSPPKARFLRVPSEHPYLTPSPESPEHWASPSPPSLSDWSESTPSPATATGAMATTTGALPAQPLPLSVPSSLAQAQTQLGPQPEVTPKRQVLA

Consider `C[C@@H]1CC[C@H]2C(=O)O[C@H](CN=[N+]=[N-])CN2[C@H]1c1ccc(Br)cc1`, for which the composite z-score in [1] was -0.0927 and -0.0564; in assay [2], 0.622 and 0.269; in assay [3], -0.158 and -0.187; in [4], -0.12 and -0.336; in assay [5] it was -0.321 and -0.635; in [6], -0.198 and 0.292. Moreover, the composite z-score in assay [7] was -0.238 and -0.279; in assay [9] it was 0.3 and -0.405; in assay [10], -0.0657 and -0.0618; in [11], 0.692 and 0.323; in assay [15], 0.359 and -0.0523; in assay [17], -0.245 and -0.0174. The composite z-score in [18] was 0.366 and 0.115; in [19] it was -0.105 and -1.06; in assay [20], 0.0172 and -0.252. In addition, the z-score is -0.492 (inactive) and -0.161 (inactive) in assay [8]; -0.471 (inactive) and 0.113 (inactive) in [12]; -16.7 (active) and -14.3 (active) in [13]; -2.15 (inactive) and -0.441 (inactive) in [14]; -0.548 (inactive) and 0.433 (inactive) in assay [16].

`O=c1n(-c2ccccc2)c(=O)n2n1CC[C@@H]1C(=NOC[C@@H](O)COCc3ccco3)[C@H]3O[C@H]3[C@@H](O)[C@@H]12`: the composite z-score in [1] was -0.538 and -0.609; in assay [2], 1.27 and 1.24; in [3], -0.209 and -0.258; in [4], 0.265 and -0.486; in assay [5], -0.0496 and 0.156; in [6], -0.498 and -0.0731. Further, the composite z-score in [7] is 0.874 and -0.672; in assay [9] it was 0.0872 and 0.231; in assay [10] it was -0.0994 and -0.069; in assay [11], 1.23 and -0.267; in assay [15] it was 0.264 and -1.26; in [17] it was -0.107 and -0.0797. In addition, the composite z-score in assay [18] is 1.06 and 0.325; in assay [19] it was 0.827 and -0.585; in [20], -0.139 and -0.0512. The z-score was 0.193 (inactive) and -0.52 (inactive) in assay [8]; -0.188 (inactive) and 0.0291 (inactive) in assay [12]; -0.7 (inactive) and 0.498 (inactive) in assay [13]; 0.0488 (inactive) and 0.801 (inactive) in assay [14]; -0.517 (inactive) and 0.0684 (inactive) in assay [16].

As to `COC(=O)C1=C(C)N(Cc2ccccc2)C2=C(C(C)=O)C[C@@](O)(C(=O)OC)C(=O)N2[C@@H]1c1ccccc1`, the composite z-score in [1] was -0.335 and -0.244; in assay [2], 1.12 and -0.0954; in assay [3], -0.0005 and -0.118; in assay [4], 0.889 and 0.0839; in [5], 1.43 and 1.26; in assay [6], -0.119 and -0.159. In addition, the composite z-score in assay [7] is 1.05 and 0.439; in assay [9] it was 0.235 and 0.385; in assay [10], -0.0994 and 0.21; in [11], 1.55 and -0.0318; in [15], 1.68 and 0.258; in assay [17] it was -0.195 and -0.331. The composite z-score in assay [18] was 0.364 and 0.0733; in [19], 0.729 and -0.153; in assay [20], 0.0069 and -0.158. The z-score in [8] was -0.486 (inactive) and -0.75 (inactive); in [12] it was -0.762 (inactive) and -2.05 (inactive); in assay [13], -0.987 (inactive) and -1.63 (inactive); in assay [14] it was -1.32 (inactive) and -0.654 (inactive); in assay [16], 0.528 (inactive) and 0.524 (inactive).

In the case of `C=CCN(Cc1ccccc1)C(=O)C(c1cccs1)N(C(=O)/C=C\C(=O)O)c1c(Cl)cccc1CO` (stereo not given), the composite z-score is 0.233 and 1.13 in assay [1]; -0.778 and -1.07 in assay [2]; -0.241 and -0.193 in assay [3]; -1.08 and -2.14 in [4]; -1.53 and -2.16 in assay [5]; -0.984 and -1.12 in assay [6]. In addition, the composite z-score is 0.462 and -0.851 in assay [7]; -1.91 and -1.01 in assay [9]; -0.549 and -0.38 in assay [10]; -0.716 and -1.9 in [11]; -1.36 and -0.736 in assay [15]; -0.128 and -0.121 in assay [17]. Moreover, the composite z-score in assay [18] is -2.28 and -3.61; in assay [19], -1 and -1.49; in assay [20], -0.252 and -0.359. Moreover, the z-score is -0.0406 (inactive) and 0.885 (inactive) in assay [8]; 0.506 (inactive) and -0.555 (inactive) in assay [12]; 0.172 (inactive) and 0.261 (inactive) in [13]; 0.23 (inactive) and -0.457 (inactive) in [14]; 2.07 (inactive) and -0.369 (inactive) in [16].
